High-throughput results from PubChem BioAssay.
MARV entry inh – inhibitors of Marburg virus binding or cell entry; 300,000 tested, 1.8% active; AID 540276; Potency, µM (top dose mostly 37.8 µM), for inactives: at the highest dose activity change, negative = inhibition, hits mostly inhibitors; Marburg virus pseudotyped entry inhibition, cell reporter; calls by dose curve; tested in HEK293 cells
Vaccinia mCherry – vaccinia inhibition (mCherry reporter); AID 720579; Vaccinia virus mCherry reporter infection, fluorescence; Potency, µM (top dose mostly 36.5 µM), for inactives: at the highest dose activity change, negative = inhibition, actives largely listed as inhibitors; 310,000 tested, 0.63% active; calls by dose curve; tested in A549 cells; note: nearly all actives have a fitted effect of over 35% in size
Lassa entry inh – blocks Lassa virus binding to or entry into cells; Lassa virus pseudotype entry inhibition, cell reporter; Potency, µM (titrated, usually from 37.9 µM), without a hit: at the highest dose activity change, negative = inhibition, usual class: inhibitors; 300,000 tested, 1.2% active; AID 540256; calls by dose curve; tested in HEK293 cells; note: nearly all actives have a fitted effect of over 50% in size
Vaccinia Venus – inhibitors of vaccinia virus (Venus reporter); Vaccinia virus Venus reporter expression, fluorescence; Potency, µM (doses to about 36.5 µM), inactives show at the highest dose activity change, negative = inhibition, most hits filed as inhibitors; 330,000 tested, 0.46% active; calls by dose curve; tested in A549 cells; note: nearly all actives have a fitted effect of over 30% in size
FMDV antiviral – antivirals against foot and mouth disease virus; FMDV antiviral cell-based qHTS; Potency, µM (highest dose often 57.9 µM), inactives show top-dose activity change, negative = inhibition, actives largely listed as inhibitors; 410,000 tested, 1.2% active; AID 1159524; calls by dose curve; tested in HEK293T cells; note: read-out not given here; nearly all actives have a fitted effect of over 45% in size
* = called active by the depositor; i = inactive; ? = inconclusive; . = no result given; [ ] = remark or other dose. Compounds with a hit are over-represented: about 3.2% of the library has one in this group of screens. % is set by controls: 0 for no effect and ±100 for the full control effect; potency is the fitted concentration of half-maximal effect.

SMILES	MARV entry inh	Vaccinia mCherry	Lassa entry inh	Vaccinia Venus	FMDV antiviral
CN(C)c1ccc(/C=C2\C=Cc3ccccc32)cc1F	.	-9%	.	8%	.
COc1ccccc1NS(=O)(=O)c1c(C)[nH]c(C)c1C(=O)N1CCCC1	.	-1%[7.34 µM]	.	0%[7.34 µM]	-1%
Cc1cccnc1NC(=O)CN1C(=O)c2ccccc2S1(=O)=O	-4%[46.1 µM]	-19%	22%	-8%	19%
O=C(N/N=C\c1c(O)ccc2ccccc12)c1ccc(S(=O)(=O)N2CCCCC2)cc1	1.3µM*	-9%	?	0%	-12%
CCN(CC)Cc1cc(Nc2c3ccccc3nc3c4ccccc4n(C)c23)cc(CN(CC)CC)c1O	?	-21%	11µM*	11µM*	-18%
Cc1ccc2ncccc2c1	.	i	.	-5%	0%
Cc1ccnc(NC(c2cccc(O)c2)c2ccc3ccc(C)nc3c2O)c1 (stereo not given)	3%[46.1 µM]	-15%	-9%[46.1 µM]	-7%	-17%
CC1O[C@@H](O[C@@H]2C(O)C[C@H](O[C@@H]3C(O)C[C@@H](OC4CC[C@@]5(C)C6CC[C@]7(C)C(C8=CC(=O)OC8)CC[C@@]7(O)C6CC[C@@H]5C4)OC3C)OC2C)CC(O)[C@H]1O (stereo not given in full)	.	?	.	0.28µM*	0%
CC(C)[C@H]1COCCS(=O)(=O)N1Cc1cccc([N+](=O)[O-])c1	.	?	.	28µM*	.
Cc1cc(O)c(-c2cc(C(=O)Nc3sc4c(c3C(=O)NCc3ccco3)CCC4)[nH]n2)cc1C	.	?	.	0%	-4%
O=C(Nc1ccc2nc3n(c(=O)c2c1)CCCCC3)c1ccccc1[N+](=O)[O-]	.	-5%[7.34 µM]	.	-1%[7.34 µM]	8%
CCN1CCN(c2ccc(S(=O)(=O)N3CCCCC3)cc2NC(=O)/C=C/c2ccc(F)cc2)CC1	?	-10%	-15%[46.1 µM]	-29%	0%
N#Cc1c(-n2ncnc2-c2ccccc2C(F)(F)F)sc2c1CCCCC2	.	-5%	?	8%	0.35µM*
C[C@H](CO)N1C[C@H](C)[C@@H](CN(C)S(=O)(=O)c2ccccc2C#N)OCc2cn(nn2)CCCC1=O	.	i	.	2%	-9%
CC1=C(C(=O)Nc2ccccc2)C(c2ccccc2C)n2nc(SCC(=O)c3ccc(C)cc3)nc2N1 (stereo not given)	.	-13%	4%[46.1 µM]	-11%	14%
COc1ccc(NC(=O)c2cc(-c3ccccn3)nc3ccccc23)cc1S(=O)(=O)N(C)C	16µM*	-1%	?	-13%	?
O=C(/C=C/c1ccc(Cl)cc1)NC(=S)Nc1ccc(NC(=O)c2ccco2)cc1	?	-21%	1.6µM*	-29%	-22%
COc1ccc(NC(=O)c2ccc(-c3ccc(-c4noc(C)n4)cc3C)cc2)cc1N1CCN(C)CC1	2.5µM*	-14%	?	?	-8%
CCCCC(=O)NC(c1ccc(N(CC)CC)cc1)c1ccc2cccnc2c1O (stereo not given)	?	?	?	?	-2%
COc1ccccc1C(NC(C)=O)c1cc(Cl)c2cccnc2c1O (stereo not given)	3.2µM*	?	?	?	21%
C=CCNC(=O)c1oc2ccc(S(=O)(=O)N3CCC4(CC3)OCCO4)cc2c1C	.	.	.	.	-13%
COc1cc(CNC[C@H]2O[C@@H](n3ccc(N)nc3=O)[C@H](O)[C@@H]2O)ccc1OCc1cccc(Cl)c1	.	-8%	.	1%	-3%
Cc1oc(-c2ccccc2NC(=O)C2CCCO2)nc1CNC(=O)c1cc(Cl)ccc1F (stereo not given)	.	-10%	.	-3%	-9%
O=C(N/N=C1\C[C@@H](O)[C@@H](O)[C@@H]2[C@@H]3C(=O)N(c4cccc(Oc5ccccc5)c4)C(=O)[C@@H]3CC[C@H]12)OCc1ccccc1	4%[14.2 µM]	.	.	.	.
CC(C)C[C@]1(c2ccccc2)ON(c2ccccc2C(F)(F)F)C1=O	.	-9%	.	?	-27%
SMILES	MARV entry inh	Vaccinia mCherry	Lassa entry inh	Vaccinia Venus	FMDV antiviral
O=C(Nc1nc(-c2ccccn2)cs1)c1ccc(Cl)s1	.	3.2µM*	.	?	-8%
O=C1c2ccccc2NC(c2ccc3c(c2)OCCO3)N1c1ccc2c(c1)OCCO2 (stereo not given)	8.9µM*	.	?	-11%	-12%
S=C(NCCCN1CCOCC1)Nc1cccc(Cl)c1	-1%	-6%	13µM*	-22%	5%
NC(=S)N/N=C1/CCSc2ccc3ccccc3c21	?	14µM*	-12%	?	?
Cc1ccc(-c2csc3ncnc(N4CCN(C(=O)c5ccccc5)CC4)c23)cc1	?	-5%[1.46 µM]	?	?	25µM*
Cc1ccc2nc(-c3cc(-c4ccccc4)no3)cn2c1	?	i	0.89µM*	-3%	-48%
CCCCCCCCCCCCCCCCCC(=O)O[C@H](CC(=O)O)C[N+](C)(C)C	18%	.	.	.	.
C=CCOC(=O)C1=C(C)N(CC)C(=O)NC1c1ccccc1 (stereo not given)	-5%[14.2 µM]	.	.	.	.
O=C(NN=Cc1c(O)ccc2ccccc12)c1ccc2c(c1)OCO2	.	.	.	.	20%
CN1C/C(=C/c2ccc(B(O)O)cc2)C(=O)/C(=C/c2ccc(B(O)O)cc2)C1	.	.	.	.	28µM*
CCC(C)NS(=O)(=O)c1ccc(NC(=O)C(Sc2ccccc2)c2ccccc2)cc1 (stereo not given)	?	?	13µM*	?	-14%
O=C(Nc1nccs1)c1cc2c(s1)CCCCC2	?	.	?	?	8.9µM*
O=C(c1ccc(Cl)c(Cl)c1)N1CCN(c2ccccn2)CC1	?	-21%	4%	-23%	-21%
COc1ccc(/C=C/C(=O)NC(=S)NNC(=O)c2ccco2)cc1	?	.	4.5µM*	?	-15%
CC(=O)Nc1nc(C)c(-c2csc(Nc3ccc(O)cc3)n2)s1	4.6µM*	.	?	.	-8%
O=C(O)c1cccnc1SCc1ccccc1	14%	.	2%	.	30%
COc1ccc(OC)c(N2C(=O)/C(=C/c3ccco3)C(=O)NC2=S)c1	10µM*	2%	-8%	9%	-28%
CN(C(=O)c1ccc(NC(=O)Cc2cccc(NC(=O)C3CCCN(C(=O)CCc4ccccc4)C3)c2)cc1)C1CCCC1 (stereo not given)	.	-28%	.	?	0%
CCN(CC)S(=O)(=O)c1ccc(NC(=O)COc2c(OC)cccc2OC)cc1	-18%	.	-24%	.	32µM*
COC1=CC(=O)C(OC)=C(OC)C1=O	?	?	16µM*	-29%	?
CCN1CCc2nc3sc(C(=O)Nc4cccnc4Cl)c(N)c3cc2C1	.	.	.	.	-5%
O=C(C=Cc1cccc([N+](=O)[O-])c1)c1ccccc1	-27%[14.2 µM]	.	?	.	.
NC(CSCc1ccccc1Cl)C(=O)O (stereo not given)	?	.	-29%	.	-6%
CC[C@@]1(C)Cc2c(sc3c2c(=O)n(C)c2nnc(SCc4ccccc4)n32)CO1	-1%	.	.	.	.
